Sm TGR block: qHTS Assay for the Inhibitors of Schistosoma Mansoni Peroxiredoxins; Schistosoma mansoni thioredoxin glutathione reductase (TGR), Q962Y6; purified TGR, DTNB reduction, TNB absorbance 405 nm; Potency, µM (doses to about 114 µM), for inactives: top-dose activity change, negative = inhibition, usual class: inhibitors; 360,000 tested, 3% active; AID 485364, 2010; further: on the % scale 0 is the no-effect control and ±100 the full control effect; nearly all actives have a fitted effect of over 60% in size
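Kinetic colorimetric format: TGR-catalysed, NADPH-driven DTNB reduction monitored via TNB absorbance. Enzyme dispensed at 20 nM; compound exposure 15 min at room temperature before reaction start.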
AmpC inh no detg: qHTS Inhibitors of AmpC Beta-Lactamase (assay without detergent). Potency, µM (series often up to 57.1 µM), inactives show at the top dose activity change, negative = inhibition, usual class: inhibitors. P00811. AmpC nitrocefin hydrolysis, absorbance 480 nm, 0.0001% Triton. 330,000 tested, 0.52% active;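 further: plate controls were no compound for no effect and no enzyme for full effect; nearly all actives have a fitted effect of over 20% in size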
Target sequence (P00811 whole entry, looked up): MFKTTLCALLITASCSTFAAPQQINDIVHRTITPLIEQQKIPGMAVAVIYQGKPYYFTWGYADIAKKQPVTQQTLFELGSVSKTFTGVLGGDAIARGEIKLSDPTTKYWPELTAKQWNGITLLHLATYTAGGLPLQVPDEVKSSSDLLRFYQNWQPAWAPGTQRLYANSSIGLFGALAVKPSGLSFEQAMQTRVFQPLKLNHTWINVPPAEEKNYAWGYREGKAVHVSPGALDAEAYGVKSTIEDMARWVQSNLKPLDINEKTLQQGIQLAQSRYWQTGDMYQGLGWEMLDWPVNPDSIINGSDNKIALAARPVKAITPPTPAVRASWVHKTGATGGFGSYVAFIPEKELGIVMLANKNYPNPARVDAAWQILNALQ
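20 mM phosphate pH 7.0 + 0.01% (detergent screen) or 0.0001% Triton X-100; 5.3 nM AmpC reagent; cpd preinc 15 min RT; nitrocefin (800 uM stock) to start; A480 q20 s × 4 min; Activity was normalised to no-enzyme and no-compound control wells.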
SARS PLpro yeast: qHTS of Yeast-based Assay for SARS-CoV PLP. S. cerevisiae expressing SARS-CoV PLpro, growth rescue. 330,000 tested, 0.19% active. AID 485353, 2010. Potency, µM (titrated, usually from 32.9 µM), inactives show at the highest dose activity, positive = growth rescue, hits mostly activators; calls by dose curve; further: 0% is about no effect; nearly all actives have a fitted effect of over 55% in size
TbPYK inhibitor: qHTS of Trypanosoma Brucei Inhibitors. pyruvate kinase (Trypanosoma brucei), Q57TT1. TbPYK enzyme, Kinase-Glo Plus ATP luminescence, 45 min. Potency, µM (highest dose often 76.8 µM), inactives show at the top dose activity, negative = inhibition, actives largely listed as inhibitors. 410,000 tested, 0.12% active. AID 624173, 2012; further: on the % scale 0 is the no-effect control and ±100 the full control effect; nearly all actives have a fitted effect of over 50% in size
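TbPYK + substrate in 50 mM TEA pH 7.2, 100 mM KCl, 10 mM MgCl2, 0.05% BSA, 0.01% Tween-20; cpd pinned; ADP 130 uM final; 45 min RT; Kinase-Glo Plus 10 min; luminescence endpoint.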
AmpC detergent: qHTS Inhibitors of AmpC Beta-Lactamase (assay with detergent) | 370,000 tested, 0.041% active | AID 485294, 2010 | AmpC hydrolysis of nitrocefin, absorbance 480 nm, 0.01% Triton | Potency, µM (highest dose often 114 µM), for the others: at the top dose activity change, negative = inhibition, hits mostly inhibitors;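 further: 0% = no-compound wells and -100% = no-enzyme wells; nearly all actives have a fitted effect of over 25% in size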
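20 mM phosphate pH 7.0 + 0.01% (detergent screen) or 0.0001% Triton X-100; 5.3 nM AmpC reagent; cpd preinc 15 min RT; nitrocefin (800 uM stock) to start; A480 q20 s × 4 min; Activity was normalised to no-enzyme and no-compound control wells.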
RE007 growth inh: qHTS Assay for Inhibitors of the HIV-1 protein Vpr | S. pombe RE007 Vpr strain, BacTiter-Glo ATP luminescence, 24 h | Potency, µM (series often up to 92.2 µM), inactives show at the highest dose activity change, negative = less growth, usual class: inhibitors | 360,000 tested, 0.21% active | AID 651644, 2012; active means well fitted falling curve with a large enough effect; inconclusive means small, poorly fitted or top-dose-only effect; inactive means no such curve, though single readings can be large or run the other way; further: on the % scale 0 is the no-effect control and ±100 the full control effect; nearly all actives have a fitted effect of over 50% in size
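Fission yeast strain RE007, carrying one chromosomally integrated HIV-1 vpr copy, was seeded at OD 0.01 in PMG+AL medium with 23 nL pinned compound. After 24 h at 30 °C and 99% humidity, viability was read by BacTiter-Glo luminescence.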
The depositor's hits bear a star; u = inconclusive; x = no result shown; [ ] = another dose, or the depositor's remark. Shown are actives, neighbours in structure and some others; about 3.3% of the full set was active somewhere. Unless noted, the call rests on the fitted dose curve; in most records, active means well fitted curve in the direction sought with a large enough effect; inconclusive means small, poorly fitted or top-dose-only effect, or another doubt; inactive means no such curve, though single readings can be large; an effect the other way counts as inactive or inconclusive. Potency means the concentration at half of the fitted maximal effect.

SMILES | Sm TGR block | AmpC inh no detg | SARS PLpro yeast | TbPYK inhibitor | AmpC detergent | RE007 growth inh
Cc1cccc(-c2nnc(SCCC(=O)O)o2)c1 | -9.1% | x | x | -32.9% | -4.4% | x
COc1ccccc1N1C(=O)NC(=O)/C(=C\c2cnn(-c3ccccc3)c2)C1=O | 4.6% | -31.7% | 0.3% | u | -13.3% | 10.7%
S=C(Nc1ccc(Cl)cc1)Nc1cccc2cnccc12 | 0.0% | -52.9% | -98.0% | -10.5% | -14.2% | -19.4%
Cc1cccc(OCC(=O)Nc2cccc(C(=O)OCc3cc(=O)n4c(C)csc4n3)c2)c1 | -2.1% | x | x | 1.3% | -2.5% | x
O=C(CSc1ccc(-c2ccco2)nn1)NCCc1ccccc1 | 11.2µM* | -13.5% | -2.7% | -16.4% | 5.0% | -0.2%
Cc1cc(C)c2oc(-c3cccc(NC(=O)c4ccco4)c3)nc2c1 | -11.4% | x | x | -16.9% | 0.1% | x
CCOC(=O)c1ccccc1NC(=O)Cn1c(=O)n(Cc2nc(C)no2)c(=O)c2ccccc21 | -1.0% | x | x | 0.9% | 0.3% | x
COc1ccc(NC(=O)C2CCN(C(=O)c3sc4nc[nH]c(=O)c4c3C)CC2)cc1Cl | 0.9% | x | x | -0.4% | -0.3% | x
C#CC1(OC(C)=O)CCC2C3CCC4=CC(OC(C)=O)CCC4C3CCC21C (stereo not given) | x | x | x | -9.1% | x | x
CCOC(=O)C1=C(C)NC(=O)NC1c1ccc(-c2ccc(F)cc2)o1 (stereo not given) | 25.1µM* | -19.8% | 2.4% | -3.8% | u | -9.6%
COCCn1c(SCC(=O)N2CCCc3ccccc32)nnc1-c1ccoc1C | 39.8µM* | -0.6% | 8.0% | -9.1% | u | -5.5%
Cc1cc(C(=O)N/N=C2\CC(=O)c3ccccc32)c(C)n1-c1ccc(F)cc1 | 35.5µM* | -34.0% | -0.6% | -0.8% | -2.3% | 3.6%
COc1ccc(Cl)cc1NC(=S)NN1CCOCC1 | 35.5µM* | -6.4%[2.29 µM] | 0.0% | 29.5% | 0.2% | 3.5%
Cc1ccc(C)c(Cn2c(=O)n(Cc3ccccc3)c(=O)c3c(C)c(C)sc32)c1 | 0.7% | x | x | -5.0% | 17.1% | x
CCCn1c2ccccc2c2nc3ccccc3nc21 | 10.6% | 32.3% | -4.4% | 2.5% | u | -17.2%
CN(Cc1cc(=O)n2ccsc2n1)c1ccccc1 | 19.5% | -37.6% | -19.5% | 7.7% | u | -11.4%
NC(=O)c1c(NC(=O)CN2CCCC2)sc2c1CCCC2 | 0.1% | 46.0% | 2.0% | u | -14.6% | -1.1%
COc1ccc2c(COC(=O)c3cccc(S(=O)(=O)NCC(C)C)c3)cc(=O)oc2c1 | 89.1µM* | -9.8% | 1.4% | -8.1% | -5.0% | 3.1%
Cc1ccc(C)c(SCC(=O)Nc2ccc(C)c(S(=O)(=O)N3CCOCC3)c2)c1 | 44.7µM* | -21.4% | -2.5% | 0.9% | 4.2% | 10.7%
O=C(CC(Nc1ccc(Cl)cc1Cl)C(=O)O)c1ccccc1 (stereo not given) | 3.16µM* | -16.8% | -0.6% | -10.3% | 3.9% | -8.1%
CCN1CC=C2C(C#N)=C(N)C(C#N)(C#N)C(CCc3ccccc3)C2C1 (stereo not given) | 28.2µM* | -13.3% | -0.9% | -0.8% | u | -7.6%
COC(=O)c1ccccc1NC(=S)NC(=O)CC(C)C | -23.3% | -30.5% | 12.2% | 9.7% | u | 5.3%
O=C(Oc1ccc(=O)n(-c2ccccc2)n1)c1cccc(Cl)c1 | 15.8µM* | -13.6% | 1.9% | -1.1% | u | -18.7%
COc1ccccc1NC(=O)c1csc2c1CCC(C)C2 (stereo not given) | 50.1µM* | 198.9% | -1.0% | 2.6% | 5.6% | -27.4%
COc1ccc(C2=NN(C(=S)Nc3ccccc3)C(c3ccccc3)C2)cc1 (stereo not given) | 0.0% | 25.1µM* | 20.4% | 3.1% | -5.3% | -1.1%
Cc1cc(C)n(CC(C)O)c(=O)c1C#N (stereo not given) | -4.9% | 0.316µM* | -0.5% | 4.2% | 0.4% | -3.5%

From PubChem BioAssay
